# Source: PubChem BioAssay (NCATS)
# “And” between values parts separate entries of the source, which are not always exact repeats. Identical values can stand only once. Inconclusive results are not listed. A number with no mark means an inactive call. The source made the active and inactive calls. Calls follow the shape of the dose curve; as a rule, active = well fitted activation curve with a large enough effect; inconclusive = small, poorly fitted or top-dose-only effect; inactive = no such curve, though single readings can be large or run the other way.
# Target: Cellular tumor antigen p53 (Homo sapiens) (UniProt P04637)
# Sequence (P04637 whole entry, looked up): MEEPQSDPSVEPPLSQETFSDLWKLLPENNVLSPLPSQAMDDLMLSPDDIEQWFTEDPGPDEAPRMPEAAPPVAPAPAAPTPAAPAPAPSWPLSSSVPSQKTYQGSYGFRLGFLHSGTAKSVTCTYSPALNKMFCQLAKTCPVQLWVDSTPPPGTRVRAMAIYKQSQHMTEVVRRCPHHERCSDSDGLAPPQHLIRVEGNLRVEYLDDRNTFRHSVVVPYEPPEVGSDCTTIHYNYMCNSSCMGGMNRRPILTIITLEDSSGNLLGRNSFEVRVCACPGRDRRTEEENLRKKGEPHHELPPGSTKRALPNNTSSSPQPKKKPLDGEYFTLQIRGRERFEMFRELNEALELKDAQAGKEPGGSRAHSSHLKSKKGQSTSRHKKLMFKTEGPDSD
# Assay: Primary qHTS for small molecule compounds that upregulate eGFP-tagged delta133p53alpha (in N-terminal) cells. (AID 2060322); also: nearly all actives have a fitted effect of over 75% in size;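 as to activation: cells pre-induced with doxycycline then dosed without doxycycline; series mostly up to about 56 µM; 0% = DMSO vehicle and 100% = reference activator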
# Conditions: NCI-H358 eGFP-delta133p53alpha fluorescence, 24 h; activation: active compounds read high
# Description: Assay Development and Screening Technology
# National Center for Advancing Translational Sciences (NCATS),
# National Institute of Health (NIH), Rockville, Maryland
# Cellular senescence (CS) is one of the hallmarks of aging and age-related diseases. Senescent cells are characterized by an irreversible growth arrest, an increase in senescence-associated beta-galactosidase (SA-beta-gal) activity and p16INK4a expression, an activation of the DNA damage response pathways, and the emergence of a senescence-associated secretory phenotype (SASP).
# Delta133p53alpha, a human/primate-specific p53 protein isoform, delays or inhibits the induction of CS and SASP in various types of human cells, including progeria-derived fibroblasts, primary normal astrocytes, and CD8+ T lymphocytes. Induction of delta133p53alpha with small molecule compounds may provide therapeutic opportunities for inhibition of senescence/SASP-associated pathologies in progeria syndromes, astrocyte-mediated neuroprotection in neurodegenerative diseases, and possibly prevention and treatment of a wider range of senescence- and aging-associated diseases.
# Here we report the development and validation of a cell-based quantitative high throughput screening (qHTS) assay in 1,536-well format. This qHTS assay uses the NCI-H358 cell line with doxycycline-inducible expression of enhanced green fluorescent protein (eGFP)-tagged delta133p53alpha, which allows efficient and highly quantitative measurement of the protein levels.
# PROTOCOL TABLE (as described by Inglese J, Shamu CE and Guy RK. 2007)
# SEQUENCE No. (e.g., 1, 2, 3, etc.); […] (e.g., Cells, Incubation, Reagent, etc.); VALUE; DESCRIPTION.
# 1; Cells; 4uL; 800 doxycycline treated cells / well in doxycycline-free media, 1536-well black, clear-bottom low base Aurora microplates.
# 2; Compounds; 23 nL; Kalypsis pin tool (Wako) equipped with 1536-well pin heads, 5-azacytidine positive control.
# 3; Incubation; 24 hr; 37C, 5% CO2; 95% relative humidity.
# 4; Aspiration; 1x; BioTek EL406 washer dispenser (Agilent).
# 5; Fixing; 3.5% paraformaldehyde, BioTek EL406 washer dispenser (Agilent).
# 6; Washing; 1x PBS; BioTek EL406 washer dispenser (Agilent).
# 7; Nuclei staining; 1:1000 dilution of Hoechst 33342 (Thermofisher), BioTek EL406 washer dispenser (Agilent).
# 8; Incubation; 20 min; in the dark at room temperature.
# 9; Washing; 2x, 1x PBS (ThermoFisher), BioTek EL406 washer dispenser (Agilent).
# 10; Reagent; 10 uL; 1x PBS per well, sealed with clear adhesive tape.
# NOTES (numbers refer to sequence numbers above).
# 1. NCI-H358 cells expressing eGFP-tagged delta133p53alpha were grown in T75 culture flasks and treated with doxycycline for 24h, at 10 ng/ml for eGFP-D133p53a cells (N-terminal cell) and 100 ng/ml for D133p53a-eGFP cells (C-terminal cells). Cells were trypsinized, counted using a Counted 3 Automated Cell Counter (Thermo Fisher), and diluted to a concentration of 200,000 cells/ml. A Multidrop Combi Reagent Dispenser (ThermoFisher) was used to dispense 800 cells/well in […] of doxycycline-free media, into 1536-well black/clear bottom low base plates (AuroraMicroplates).
# 2. After plating cells, 23 nl of compound library, DMSO vehicle control or positive control (5-azacytidine) were transferred by Pin Tool (Wako). The plate map layout was the same for each plate: (column 1) non-doxycycline treated cells + DMSO vehicle control; (column 2) doxycycline treated cells + DMSO vehicle control baseline; (column 3) doxycycline treated cells + positive control 57.5 uM final concentration 5-azacytidine; (column 4) doxycycline treated cells + serial dilution of 5-azacytidine, 16-point 1:2 titration spanning 1.8 nM to […] final concentration; (columns 5-48) doxycycline treated cells + titration of library compounds.
# 3. Cells were incubated at 37 °C, 5 % CO2, 95% RH with breathable metal lid for 24h.
# 4-10. […] After two washes, 10 ul of 1X PBS (Thermo Fisher) was dispensed to each well. Clear adhesive plate seals (VWR) were applied and plates stored at 4 °C.
# 11. […]
# Potency is read from the fitted curve at half-maximal effect.
Compound,activation,Potency
CCCN1CCO[C@@H]2c3cc(O)ccc3OC[C@@H]21,15.2%,
CC[C@@]1(O)C(=O)OCc2c1cc1n(c2=O)Cc2cc3c(OC)cccc3nc2-1,,6.59 µM (active)
CC(O)=C(C#N)C(=O)Nc1cc(Br)ccc1Br,1.6%,
CC(C)(C)NC[C@H](O)c1ccc(O)cc1Cl,-6.33%,
C[N@@+]1(CC2CC2)CC[C@]23c4c5ccc(O)c4O[C@H]2C(=O)CC[C@@]3(O)[C@H]1C5,-5.67%,
CC(C)(C)NCC(O)c1cc(Cl)c(N)c(Cl)c1 (stereo not given),-6.21%,
C[C@]12CC[C@H](O[C@@H]3O[C@H](CO)[C@@H](O)[C@H](O)[C@H]3O)CC1=CC[C@@H]1C2CC[C@]2(C)[C@@H](C3=CC(=O)OC3)CC[C@]12O (stereo not given in full),0.763%,
CO[C@H]1C[C@H](O[C@H]2CC[C@]3(C=O)[C@H]4CC[C@]5(C)[C@@H](C6=CC(=O)OC6)CC[C@]5(O)[C@@H]4CC[C@]3(O)C2)O[C@H](C)[C@H]1O,-29.8%,
Cc1c(N2C(=O)[C@@H]3[C@H](O)CCN3C2=O)ccc(C#N)c1Cl,3.82%,
O=c1[nH]c2cc(Cl)ccc2n1C1CCNCC1,9.6%,
CCC(=O)O[C@@H]1C=C2CCC3C(CCC4(C)C3CC[C@@H]4OC(=O)CC)C2CC1 (stereo not given in full),6.21%,
CC(C)Oc1cccnc1N(C)C1CCN(Cc2ccccc2)CC1,-4.1%,
CC1(C)C(=O)N(c2ccc(C#N)c(C(F)(F)F)c2)C(=O)N1CCCCO,-17.7%,
COc1cc(OC)c(OC)cc1C=O,5.76%,
CCCN(CCC)C1Cc2cc(OC)c(OC)cc2C1,-2.4%,
c1ccc2c(c1)[I+]c1ccccc1-2,35.2%,
CC(C)=CC1C(C(=O)OCc2cccc(Oc3ccccc3)c2)C1(C)C (stereo not given),25.4%,
O=C1CN=C(c2cccc(Br)c2)c2oc3ccccc3c2N1,-24.3%,
N#Cc1cn([C@@H]2O[C@H](CO)[C@H](O)[C@@H]2O)c2ncnc(N)c12,,0.0757 µM (active)
COC1(C[S@@](=O)c2ccccc2)CCN(CCc2c[nH]c3ccc(F)cc23)CC1,-6.68%,

Compound,activation,Potency
N#CCCN,1.42%,
Cc1ccc2c(c1)C1CN(C)CCC1N2 (stereo not given),0.837%,
CCCN(CCC)[C@@H]1CCc2cccc(O)c2C1,20%,
CC(C)(C)CC(C)(C)c1ccc(O)cc1,,28.2 µM (active) and 30.9 µM (active)
CC[C@@H](CO)NC(=O)[C@@H]1C=C2c3cccc4[nH]cc(c34)C[C@H]2N(C)C1,-0.565% and -21.9%,
Cc1cc(SCc2sc(-c3ccc(C(F)(F)F)c(F)c3)nc2C)ccc1OCC(=O)O,-16% and 31%,
CCC1CC2CN3CCc4c([nH]c5ccccc45)C(C(=O)OC)(C2)C13 (stereo not given),3.05%,
CCC1NC(=O)C2C(Cl)C(Cl)CN2C(=O)C(CC)NC(=O)CC(c2ccccc2)NC(=O)C(CO)NC1=O (stereo not given),-6.87%,
CC(=O)O[C@H]1C[C@@H](OC(C)=O)C(C)(C)C2C[C@@H](O)[C@]3(C)C(CC[C@@]4(C)[C@H](C5=CC(=O)OC5O)C[C@H]5O[C@]543)[C@]21C (stereo not given in full),-6.87%,
COc1cccc(NCC(F)Cn2c3ccc(Br)cc3c3cc(Br)ccc32)c1 (stereo not given),8.11%,
O=S(=O)(F)Cc1ccccc1,5.78%,
C[C@@H]1C(=O)O[C@H]2[C@H](O)[C@@]34[C@@H]5OC(=O)[C@@]3(O[C@@H]3OC(=O)[C@@H](O)[C@@]34[C@H](C(C)(C)C)[C@H]5O)[C@@]12O,2.68%,
CN1CCc2cc3c(cc2[C@H]1[C@@H]1OC(=O)c2c1ccc1c2OCO1)OCO3,-11%,
CC12NC(Cc3ccccc31)c1ccccc12 (stereo not given),6.02%,
Cc1c(Cl)c(OCC(=O)N2CCN(C)CC2)nc2sc(C(=O)NC3CC3)c(N)c12,5.25%,
CC(=O)OC12C(O)C(C)C3(O)C4C=C(C)C(=O)C4CC(CO)=CC3C1C2(C)C (stereo not given),-3.05%,
C[N+]1(C)CCOC(O)(c2ccc(-c3ccc(C4(O)C[N+](C)(C)CCO4)cc3)cc2)C1 (stereo not given),14.5%,
O=C1OC(c2ccc(O)c(S(=O)(=O)O)c2)(c2ccc(O)c(S(=O)(=O)O)c2)c2c(Br)c(Br)c(Br)c(Br)c21,25.4%,
CC(CCc1ccc(O)cc1)O[C@@H]1O[C@H](CO[C@H]2OC[C@](O)(CO)[C@H]2O)[C@@H](O)[C@H](O)[C@H]1O (stereo not given in full),2.29%,
CCCCC(CC)COC(=O)c1ccccc1C(=O)OCC(CC)CCCC (stereo not given),0%,
